High-throughput results (PubChem BioAssay)
Many of the other results were omitted from the sample, so hits are more common in it than they were.
KDM5B inh: Primary screen for KDM5B Histone Demethylases FDH-coupled qHTS | hit rate 2.6% among 220,000 | Lysine-specific demethylase 5B (Homo sapiens), Q9UGL1 | Potency, µM (series often up to 57.7 µM), most hits filed as inhibitors | AID 1347165, 2019 | KDM5B demethylase, FDH-coupled NADH fluorescence (FDH is formaldehyde dehydrogenase); active = well fitted inhibition curve with a large enough effect; note: 0% is about no effect; nearly all actives have a fitted effect of over 70% in size
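KDM5BΔAP (200 nM final) in 50 mM HEPES pH 7.5, 0.01% Tween-20 was preincubated 10 min at RT with compound over a concentration range. Substrate mix (H3K4me3 12.5 µM, α-KG 25 µM, Fe²⁺, ascorbate, NAD⁺, FDH) was added, and NADH fluorescence change over 30 min gave dose-response curves.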
* marks the source's active call; other numbers are inactive results; i = inactive; ! = not active in a repeat; [ ] = remark or other dose. Potency is the fitted concentration of half-maximal effect.

SMILES | KDM5B inh
O=S(=O)(Nc1cccc(F)c1)c1ccc(-c2cnc(C3CC3)o2)cc1 | i
O=c1c(Cl)c(N2CCN(Cc3nc(-c4ccccc4Cl)no3)CC2)cnn1-c1ccccc1 | i
O=C(NC(c1ccccc1)c1ccccc1)c1cnc2c(c1)N(C(=O)Cc1ccc(O)cc1)CCC2 | i
O=C(NCc1nnc2ccc(-c3ccc(Cl)cc3)nn12)c1cccc(Br)c1 | 28µM*
CCC(C)NC(=O)c1ccccc1NS(=O)(=O)c1c(F)cccc1F (centres undefined) | i
CO[C@@H]1COCC[C@H]1NC1CCN(c2ncc3ccc(F)cc3n2)CC1 | 28µM*
CN(C)C(=O)C1CCc2nnc(-c3ccc(Cl)cc3Cl)n21 (centres undefined) | i
CN(C)C(=O)N1Cc2ccccc2OC2(CCN(C(=O)c3c[nH]c4ccccc34)CC2)C1 | i
CCOc1ccccc1CNCc1ccco1 | i
CNC(=O)c1cn2c(n1)CN(C(=O)c1ccccc1)CC2 | i
CC(NC(=O)CSc1nc(CN2CCOCC2)nc2ccccc12)c1cccc2ccccc12 (centres undefined) | i
CN(Cc1ccccc1)c1nc(-c2cccnc2)nc2ccccc12 | i
Cc1c(NC(=O)C2(c3ccccc3)CC2)cccc1C(=O)N1CCc2sccc2C1 | i
O=C(c1ccccc1F)N1CCC(c2nc(C3CCOCC3)no2)C1 (centres undefined) | i
Cc1[nH]c2ccccc2c1C(=O)N1CCN(S(=O)(=O)c2cc(F)ccc2F)CC1 | i
Cc1cccc2cc(-c3nc(-c4cccnc4)no3)c(=O)oc12 | i
CC1=C(C(=O)Nc2ccccc2)C(c2ccccc2Cl)N2C(=O)CSC2=N1 (centres undefined) | i
O=C1CC(c2ccccc2)N(Cc2ccccn2)CCCCCN1 (centres undefined) | i
O=C(O)c1ccc(CNC(=O)c2ccc3c(c2)OCCO3)cc1 | i
O=C(Cn1nc(C(=O)O)c2ccccc2c1=O)c1ccc(C2CCCCC2)cc1 | i
CCCCCCSC1=C(C#N)C(c2ccc(C)cc2)CC(=O)N1 (centres undefined) | i
CC(=O)N1CCN(C(C(=O)O)c2c[nH]c3ccc(Br)cc23)CC1 (centres undefined) | i
O=c1cc(N2CCOCC2)oc2c(N3CCN(c4ccccn4)CC3)nccc12 | i
COc1ccc(C2(C(=O)N3CCCC(CO)CCNC(=O)CC3)CC2)cc1 (centres undefined) | i
COc1ccc(NC(=O)N[C@H]2CO[C@H]3[C@@H]2OC[C@H]3OC(=O)Nc2ccc(OC)cc2)cc1 | i
SMILES | KDM5B inh
CONC(=O)COc1ccc(C)cc1C | i
CN1CCN(Cc2ccc(Nc3ncc(-c4cncnc4)c4c3OCC4)cc2)CC1 | i
CN(CCOc1ccc(F)cc1)C(=O)c1n[nH]c(=O)c2ccccc12 | i
COc1ccc(CNC(=O)Cc2c(C)c3c(OC)cc(C)cc3oc2=O)cc1OC | i
Cc1noc(-c2ccccc2Cl)c1C(=O)NCc1ccccc1Cl | i
O=C(NCC(F)(F)F)c1coc2ccccc2c1=O | i
Cc1nc2ccccc2c(C(=O)O)c1C | i
Cc1nc2c(c(=O)n1C)CCN(C(=O)NCc1ccco1)CC2 | i
C=CCN(Cc1ccc(C#N)cc1)S(=O)(=O)c1cccs1 | i
Cc1ccoc1-c1nc2ccncc2[nH]1 | 32µM*!
CCc1ccc(N2CC(c3noc(-c4ccc(C)nc4)n3)CC2=O)cc1 (centres undefined) | i
CC(NC(=O)c1cc(F)cc(F)c1)c1cccc(NS(C)(=O)=O)c1 (centres undefined) | i
Cc1ccc2c(n1)N(C)[C@H](CO)CCN(Cc1ccc(F)cc1)C2 | 35µM*
COc1ccc(-c2cn3c(n2)sc2cc(C(=O)NCc4cccc(F)c4)ccc23)cc1 | i
CC(=O)Nc1cccc(-c2cc3c(ccn3C)c(C(=O)NCc3c(C)cc(C)[nH]c3=O)n2)c1 | 14µM*
CCC(=O)N1CCC(O)(c2ccccc2)[C@H](N(C)C)C1 (some centres undefined) | i
O=[S+]1([O-])NC2(CCN(Cc3ccsc3)CC2)COc2ccccc21 | i
O=C(Nc1ccc2oc(-c3cccc(F)c3)nc2c1)c1ccc2ccccc2c1 | i[11.5 µM]
Cc1ccc(CNC(=O)NCC(=O)N2CCN(S(=O)(=O)c3ccc(Cl)c(Cl)c3)CC2)cc1 | i
Cc1cc(C)c(C(=O)NC2CC2)c(C)c1 | i
COc1ccc(-c2onc(C)c2-c2ccc(OC)c(OC)c2)c(O)c1 | i
COc1ccc(CCC(=O)N2CCN(C(=O)c3ccccc3)CC2)cc1 | i
COc1ccc(NC(=O)c2ccccc2OCc2cn3ccccc3n2)cc1S(=O)(=O)N(C)C | i
CC(Oc1ccccc1)C(=O)NCc1nnc2ccc(-c3ccccc3)nn12 (centres undefined) | i
Cc1noc(C)c1-c1cc(-c2cccc(N3CCOCC3)c2)cn2cncc12 | 35µM*
SMILES | KDM5B inh
Cc1cc(C)n(-c2ccc(=O)n(CC(=O)Nc3ccc(C(C)(C)C)cc3)n2)n1 | i
COc1ccc(Cl)cc1NC(=O)CCC1CCCN(c2ccc(C(F)(F)F)cn2)C1 (centres undefined) | 28µM*
CC1=C(C)CC(C(=O)NCc2ccncc2)C(C(=O)O)C1 (centres undefined) | i
Cc1noc(-c2ccc3c(c2)OCO3)c1C(=O)NCc1cc(F)cc(F)c1 | 28µM*
NC(Cc1ccccc1)C(=O)N1CCN(c2ccccn2)CC1 (centres undefined) | 22µM*
COc1ccc(CCNC(=O)Cn2nnc(-c3cccc(C(F)(F)F)c3)n2)cc1OC | i
O=C(NCCCn1ccnc1)c1ccc2nc(-c3ccc(F)cc3)cn2c1 | 32µM*
Cc1ccc(-c2ccc3nnc(CNC(=O)c4ccc(C)cc4C)n3n2)cc1 | 13µM*
CC(=O)c1ccc(/C=C/C(=O)O)o1 | i
O=C(c1cccs1)N1CC[C@@H]2COCCN(Cc3cccnc3)[C@@H]2C1 | i
O=C(c1nc(-c2cccc(C(F)(F)F)c2)c2ccccn12)N1CCCC1 | 25µM*
CN1CCC(NC(=O)C2(C)CN(C)Cc3ccc(Nc4ccccc4)nc32)CC1 (centres undefined) | i
Cc1ccc(SCc2cc(=O)oc3c(C)c(O)ccc23)cc1 | i
COc1ccc(/C=C/C(=O)c2ccc(OC(F)F)c(OC)c2)c(OC)c1 | i
O=C1CN(c2ccccc2)C(=O)N1Cc1ncc(-c2ccccc2)o1 | i
c1ccc2c(-c3csc(NC4CC4)n3)c[nH]c2c1 | i
CN1CCN(C(=O)N2Cc3ccccc3OC3(CCN(C(=O)N(C)C)CC3)C2)CC1 | i
O=C1NC[C@@H](CCC(=O)N2CCN(c3ccccc3)CC2)N2C[C@@H](NCc3ccccn3)C[C@@H]12 | i
CC(C)c1noc(-c2cccn3c(CNC(=O)c4ccc(Cl)cc4)nnc23)n1 | 25µM*
O=C(Cc1ccccc1Cl)NC1CCN(c2cc(-c3ccccc3)[nH]n2)C1 (centres undefined) | i
Fc1ccccc1CN1CCOC[C@H]1c1ncc(-c2ccc(Cl)s2)[nH]1 | i
O=C1COCC2(CN1Cc1ccccc1)CN(C(=O)c1ccc(F)c(Cl)c1)C2 | i
c1cc(-c2nnc([C@H]3CCN(CC4CC4)C3)o2)ccn1 | i
CCN(CC)c1ccc(C2C(C(=O)Nc3ccc(F)cc3F)=C(C)NC3=C2C(=O)CC(C)(C)C3)cc1 (centres undefined) | i
